Screens from PubChem BioAssay.
This excerpt belongs to a sample that is enriched for hits.
ER stress surv: ER stress cell death inhibition; CSM14.1 thapsigargin ER stress survival, ATP luminescence; relative survival (cellular ATP), % at 15 µg/mL (by protocol); 48,000 compounds, 0.33% hits;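 active means survival measured by cellular ATP above 50% at 15 µg/ml in the first screen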;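 further: cell death triggered by about 15 µM thapsigargin; ATP read 24 h after thapsigargin was added; plate controls were thapsigargin with DMSO for no effect and DMSO without thapsigargin for full effect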
* marks the source's active call; other numbers are inactive results.

SMILES	ER stress surv
COc1ccccc1C1/C(=C(\O)c2ccc(F)cc2)C(=O)C(=O)N1CCCCCC(=O)O (centres undefined)	-4.0
O=[N+]([O-])c1ccc(/C(=C/C=Nc2ccccc2)Nc2ccccc2)cc1	-4.2
COc1cccc(N(CC(=O)Nc2ccccc2Cl)S(=O)(=O)c2ccccc2)c1	8.9
Cc1cc(NC(=O)c2ccc(-c3ccc(Br)cc3)o2)ccc1NC(=O)c1ccco1	-8.4
O=C1OC2(c3ccc(N4N=N4)cc3Oc3cc(N4N=N4)ccc32)c2ccccc21	4.0
CCn1c2ccccc2c2cc(CN3CCN(C(=O)c4cc(OC)c(OC)c(OC)c4)CC3)ccc21	113.0*
O=C(Nc1ccc(-c2ccccc2)cc1)c1ccc(Br)cc1	7.1
CCOC(=O)c1cnn(-c2ncnc3sc(CC)cc23)c1N	9.3
C(=N\N1CCN(Cc2cccc3ccccc23)CC1)/c1ccccn1	4.2
O=C(CCCSc1nc2sc3c(c2c(=O)[nH]1)CCCC3)NCCO	4.8
O=C1CC(c2ccccc2)CC2=C1C(c1ccc(F)cc1)Nc1ccccc1N2 (centres undefined)	8.5
Cc1c(C(=O)O/N=C(\N)c2ccc(Cl)cc2)cccc1[N+](=O)[O-]	-1.6
COc1cc(NC(=O)c2ccc(-c3ccccc3)cc2)ccc1NC(=O)c1ccco1	0.5
O=C(N/N=C/c1cccc([N+](=O)[O-])c1)C(Oc1ccccc1)Oc1ccccc1	4.7
COC(=O)c1ccc(C2Nc3ccccc3NC3=C2C(=O)CC(C)(C)C3)cc1 (centres undefined)	6.7
Cc1ccc(C2Nc3ccccc3NC3=C2C(=O)CC(c2ccc(Cl)cc2)C3)cc1[N+](=O)[O-] (centres undefined)	6.7
O=C1C=C(NCCc2c[nH]c3ccccc23)CC(c2ccccc2)C1 (centres undefined)	53.5*
COc1ccc(C2CC(C(F)(F)F)n3ncc(C(=O)Nc4ccc(F)cc4F)c3N2)cc1OC (centres undefined)	3.3
CC(C)CCNC1=CC(=O)CC(c2ccccc2)C1 (centres undefined)	-0.7
CC(=O)/C(CN1CCCCC1)=N/O	11.7
CCn1c2ccccc2c2cc(CN3CCN(Cc4cc(OC)c(OC)cc4OC)CC3)ccc21	-6.2
CCN1C(=O)/C(=C2\SC(=S)N(CC(=O)O)C2=O)c2ccccc21	6.9
CC(C)(C)NC(=O)c1cc(NC(=O)Cc2ccccc2)cc(NC(=O)Cc2ccccc2)c1	73.0*
CCOc1ccc(S(=O)(=O)N(CC(=O)Nc2ccccc2CC)c2ccc(C)cc2)cc1	0.5
O=C(CNc1n[nH]c(=O)[nH]c1=O)N/N=C/c1c(Cl)cccc1Cl	-1.4
